# From PubChem BioAssay
# Hits are enriched below; roughly 3% of the tested compounds scored in any of these assays.
# EWS-Fli inh: EWS/Fli transcriptional activity inhibition; A673 NR0B1-luciferase reporter, viability-normalised; inhibition, % at 12.6 µM; AID 651661; 0.67% of 350,000 active;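 active means mean inhibition of at least 50% after viability correction, with every replicate also passing that limit; inconclusive means mean reaches 50% but only one of two replicates passes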;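 further: firefly luciferase signal divided by Alamar Blue viability fluorescence both relative to DMSO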
# PAX8 reporter: PAX8 transcriptional activity inhibition; inhibition, % at 12.6 µM; AID 652154; RMG-I TPO-luciferase reporter, SteadyGlo, 24 h; 1.2% of 360,000 active;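 active means mean replicate inhibition at least 60% with every replicate also reaching 60%; inconclusive means only one of the two criteria is met; inactive means mean below 60% and not all replicates reaching 60%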;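 further: luciferase light reporting Pax8 driven TPO promoter activity; plate controls were median of neutral control wells for no effect and mitoxantrone controls for full effect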
# ABHD5 PLIN5 PPI: blocks binding of human ABHD5 to perilipin-5. 0.78% of 360,000 active. AID 602281. inhibition, % at 4 µM. Q00G26+Q8WTS1. Split G. princeps luciferase complementation, luminescence, 4 h;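 active means inhibition above the mean inhibition across every tested compound plus 3 SD, cut at about 22% in these data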;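 further: 0% = DMSO only wells and the 100% control is not disclosed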
# MITF TRPM1 inh: MITF TRPM1 promoter inhibition in SK-MEL-5 cells; SK-MEL-5 TRPM1 promoter luciferase, 24 h; inhibition, % at 12.5 µM; 0.83% of 330,000 active; AID 488899;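 active means mean inhibition across replicates of 60% or more, whatever share of single replicates reaches that level; inconclusive means some that reach 60%, reason not given; inactive means mean inhibition across replicates below 60%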
# Shn3 3UTR inh: inhibitors of Schnurri-3 3'UTR reporter in osteoblasts. Clone20 osteoblast Shn3 3'UTR firefly luciferase, 24 h. inhibition, % at 12.5 µM. 0.52% of 360,000 active;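 active means mean inhibition of at least 75% with every replicate also reaching 75%; inconclusive means mean inhibition at least 75% but some replicate below; inactive means mean inhibition below 75%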;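 further: 0% = median of neutral control wells and 100% = pilot-screen positive control compound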
# Peg3 promoter: inhibitors of Peg3 promoter; HeLa PEG-Prom luciferase reporter, luminescence, overnight; inhibition, % at 20 µM; 1.7% of 360,000 active; AID 588405;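 active means inhibition of at least 50% at 20 µM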
# Active calls of the source: *; ? = inconclusive; · = no result given.
SMILES,EWS-Fli inh,PAX8 reporter,ABHD5 PLIN5 PPI,MITF TRPM1 inh,Shn3 3UTR inh,Peg3 promoter
COc1ccc2c3c([nH]c2c1)[C@H](CO)N(C(C)=O)CC31CN(C(C)=O)C1,10,·,·,·,·,·
COc1ccc2cc3c(N)nn(C(=O)Cc4c[nH]c5ccccc45)c3nc2c1,22,8,5,63*,23,106*
CN1CCN(C(=S)NC(=O)c2ccc(C(C)(C)C)cc2)CC1,13,22,-3,-12,-14,-5
COc1ccc(-c2cnc3c(NC=O)cc(-c4ccoc4)cn23)cc1OC,36,38,16,·,15,32
CNC(=O)c1cc2cccc(OC)c2oc1=O,·,·,-2,10,-3,-4
O=C(NC[C@H]1CC[C@@H]2[C@@H](CN2Cc2ccccc2F)O1)C1CC1,-2,-8,·,·,·,·
CN(C)c1nc(-c2ccccn2)nnc1-c1ccccc1,·,56,2,78*,93*,53*
O=C(CCl)N(c1ccc(Cl)cc1)c1c[nH]c2ccccc12,·,·,22,84*,98*,103*
C=CCC[C@H](Cc1ccc(F)cc1)C(=O)OC[C@H](Cc1c[nH]c2ccccc12)NC(=O)[C@H](CC=C)CC(=O)NCCO,1,3,3,5,20,24
COCC(=O)N(C[C@H]1N[C@H](CO)[C@@H]1c1ccc(C2=CCCCC2)cc1)C(C)C,1,5,·,·,·,·
COc1ccc(NC(=O)Nc2ccc3c(c2)C(=O)N([C@H](C)CO)C[C@H](C)[C@H](CN(C)Cc2ccc(C(F)(F)F)cc2)OCCCC[C@@H](C)O3)cc1,-1,50,·,·,·,·
C[C@H](CO)N1C[C@H](C)[C@H](CN(C)Cc2ccc(C(F)(F)F)cc2)OCCCC[C@H](C)Oc2ccc(NS(=O)(=O)c3ccccc3)cc2C1=O,10,99*,·,·,·,·
CCCn1c(/C=C/c2cc[n+](C)cc2)nc2ccccc21,5,18,5,18,7,2
COc1ccc(-c2n(Cc3ccccc3)c3ccccc3[n+]2Cc2ccccc2)cc1,44,89*,-1,80*,51,48
CCOC(=O)/C(C#N)=C/c1ccc(OC(=O)c2ccccn2)cc1,10,0,2,-11,13,-8
COc1ccccc1C#Cc1ccc2c(c1)O[C@@H](CN(C)Cc1cccnc1)[C@H](C)CN([C@@H](C)CO)S2(=O)=O,15,68*,·,·,·,·
CCC(C)Sc1cc(-c2nc3cc(C)ccn3c2NC2CCCCC2)ccc1OC (stereo not drawn),15,-1,-10,-1,32,26
O=C(C[C@@H]1CC[C@@H](NC(=O)c2ccncc2)[C@@H](CO)O1)Nc1ccccc1,5,-3,·,·,·,·
CCNC(=O)[C@H]1[C@H](CO)[C@H]2Cn3c(ccc(C4=CCCC4)c3=O)[C@@H]1N2Cc1ccccc1,0,4,·,·,·,·
COc1ccc(-c2ccc3c(c2)[C@H]2[C@H](CCN2S(=O)(=O)c2ccccc2C)[C@H](CO)N3C)cc1,12,69*,·,·,·,·
Cc1cc2nc(-c3ccc(SCC(=O)N4CCc5ccccc54)nc3)[nH]c2cc1C,-44,·,-9,-20,-45,114*
CCCCOc1ccc(CSC(=N)N)cc1Cl,7,-30,3,32,-63,93*
Cc1cccc(C(=O)N2CCc3ccccc3C2)c1[N+](=O)[O-],3,0,1,-6,-7,11
CCN(CC)S(=O)(=O)c1ccc2c(c1)C(=NO)c1cc(S(=O)(=O)N(CC)CC)ccc1-2,·,·,10,28,64,51*
C[C@H]1CN([C@@H](C)CO)C(=O)c2cc(NS(=O)(=O)c3ccc(Cl)cc3)ccc2O[C@@H]1CN(C)C(=O)Nc1ccc2c(c1)OCO2,1,·,·,·,·,·
SMILES,EWS-Fli inh,PAX8 reporter,ABHD5 PLIN5 PPI,MITF TRPM1 inh,Shn3 3UTR inh,Peg3 promoter
COc1cccc(CN(C)C(=O)c2ccc(OCC(=O)Nc3cccc(C(F)(F)F)c3)c(OC)c2)c1,38,45,-5,40,86*,15
C[C@@H]1CN([C@H](C)CO)C(=O)c2cccc(NC(=O)c3cnccn3)c2O[C@H]1CN(C)CC1CCCCC1,1,-24,·,·,·,·
CCCCN1CCc2c1nc1ccc(Br)cc1c2N,-10,·,-6,66*,20,31
C[C@@H]1CCCCO[C@H](CN(C)Cc2ccc(C(F)(F)F)cc2)[C@H](C)CN([C@@H](C)CO)C(=O)c2cc(NC(=O)CCC(F)(F)F)ccc2O1,-5,17,·,·,·,·
COc1ccc(Nc2c3ccccc3nc3ccccc23)cc1,9,17,3,49,68,78*
CC[C@@H](C)[C@H](C(CC(=O)N1CCCC1[C@@H](OC)[C@H](C)C(=O)N[C@H](Cc1ccccc1)c1nccs1)OC)N(C)C(=O)[C@H](NC(=O)[C@@H](C(C)C)N(C)C)C(C)C (stereo partly drawn),30,82*,-6,47,18,-10
COc1ccc(Oc2c(Cl)cnn(-c3ccc(Cl)c(Cl)c3)c2=O)cc1,·,·,0,?,19,65*
COc1ccc(/C=N/NC(=O)CCn2cnc(-c3ccccc3)c2-c2ccccc2)cc1,51*,18,5,-2,-7,30
C[C@H](CO)N1C[C@H](C)[C@H](CN(C)S(C)(=O)=O)OCCCC[C@H](C)Oc2ccc(NS(C)(=O)=O)cc2C1=O,-11,-19,·,·,·,·
CC(=O)Oc1cc(C(=O)OCC(=O)NC23CC4CC(CC(C4)C2)C3)cc(OC(C)=O)c1OC(C)=O,22,28,-6,-3,91*,-31
Cc1sc2ncnc(Sc3nnnn3-c3ccccc3)c2c1C,·,·,5,69*,1,72*
COC(=O)[C@]1(C)CCC[C@@]2(C)C3CC[C@@]4(C)C[C@]3(CCC21)CC(=O)N4 (stereo partly drawn),-3,6,-6,1,6,3
O=C(OC[C@@H]1[C@H]2c3ccccc3OC1(CO)N=C1SCCCN12)c1ccccc1,-23,-8,·,·,·,·
C[C@@H]1CCCCO[C@H](CN(C)Cc2ccc(C(F)(F)F)cc2)[C@@H](C)CN([C@@H](C)CO)C(=O)c2cc(NC(=O)Nc3ccc4c(c3)OCO4)ccc2O1,50,65*,·,·,·,·
CC(C)N1CCc2c(sc(NC(=O)c3ccc4ccccc4c3)c2C(N)=O)C1,·,-12,17,-51,0,13
CCOC(=O)c1sc(NC(=O)Cn2nnc3sc4c(c3c2=O)CCC(C(C)(C)C)C4)nc1C (stereo not drawn),3,73*,0,1,-9,-25
O=C(Nc1cc2ccccc2oc1=O)c1ccccc1,74*,36,-12,63*,22,54*
COc1ccc(S(=O)(=O)Nc2cccc3c2O[C@H](CN(C)S(=O)(=O)c2cccs2)[C@H](C)CN([C@H](C)CO)C3=O)cc1,-7,·,·,·,·,·
O=C(C=Cc1ccccc1)c1cc(Br)ccc1O,5,-20,17,-6,0,-11
C[n+]1ccc(/C=C/c2ccc(Br)cc2)cc1,·,·,8,58,0,-4
C=CCC[C@H](Cc1ccc(F)cc1)C(=O)OC[C@@H](Cc1c[nH]c2ccccc12)NC(=O)[C@@H](CC=C)CC(=O)N(CCO)Cc1ccccc1,8,84*,-6,8,-6,44
